According to PMC7862700, “An all-to-all approach to the identification of sequence-specific readers for epigenetic DNA modifications on cytosine”:

Assays:
Experiment in all cases: DAPPL (digital affinity profiling via proximity ligation, sequencing); 10 mM Tris-HCl pH 7.5, 50 mM NaCl, 1 mM DTT, 4% glycerol, room temperature, 30 min; GST-TFs on glutathione beads, 16-mer random dsDNA library, 0.1% formaldehyde crosslink after washing; high values mean tight binding
Settings in all cases: protein: recombinant; tags: N-terminal GST; dsDNA, one strand shown
[1] = target: T1, FLI1 (Homo sapiens, UniProt Q01543 1-452)
T1 sequence: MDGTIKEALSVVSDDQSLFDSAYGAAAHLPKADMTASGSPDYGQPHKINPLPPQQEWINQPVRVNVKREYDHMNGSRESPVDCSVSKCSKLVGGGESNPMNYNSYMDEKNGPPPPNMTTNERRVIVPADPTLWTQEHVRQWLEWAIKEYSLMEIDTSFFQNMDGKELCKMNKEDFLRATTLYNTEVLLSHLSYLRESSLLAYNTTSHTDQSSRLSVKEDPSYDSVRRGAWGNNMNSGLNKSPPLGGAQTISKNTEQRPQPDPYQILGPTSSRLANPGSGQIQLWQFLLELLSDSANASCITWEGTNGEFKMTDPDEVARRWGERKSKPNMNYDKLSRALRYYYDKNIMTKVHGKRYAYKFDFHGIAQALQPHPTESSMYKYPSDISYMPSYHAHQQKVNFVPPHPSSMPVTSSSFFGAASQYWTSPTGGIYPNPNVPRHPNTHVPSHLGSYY
Outline: (§1)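 Human transcription factors carrying a GST fusion were produced in yeast, bound to glutathione beads, tagged with DNA barcodes and pooled together with a tag-only sample. Each pool was held with 200 nmole of a random double-stranded 16-mer DNA library in Tris/NaCl/DTT/glycerol buffer for 30 min at room temperature, then washed, crosslinked in 0.1% formaldehyde, proximity-ligated with BsaI/T4 ligase (1 h, 37 °C), PCR-amplified and sequenced on an Illumina NextSeq500. Binding signal is the read frequency of each hexamer for a given factor divided by its frequency in the tag-only sample.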

[2] = target: T2, ELF5 (Homo sapiens, UniProt Q9UKW6-2 1-255)
T2 sequence: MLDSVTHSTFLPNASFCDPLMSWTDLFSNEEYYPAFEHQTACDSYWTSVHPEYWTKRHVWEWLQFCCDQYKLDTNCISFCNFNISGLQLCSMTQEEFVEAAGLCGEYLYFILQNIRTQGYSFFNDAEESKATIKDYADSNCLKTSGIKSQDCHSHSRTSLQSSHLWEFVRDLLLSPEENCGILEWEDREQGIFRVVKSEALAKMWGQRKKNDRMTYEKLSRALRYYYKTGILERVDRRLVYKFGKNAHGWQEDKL
Outline: as §1

[3] = target: T3, ELK1 (Homo sapiens, UniProt P19419 1-428)
T3 sequence: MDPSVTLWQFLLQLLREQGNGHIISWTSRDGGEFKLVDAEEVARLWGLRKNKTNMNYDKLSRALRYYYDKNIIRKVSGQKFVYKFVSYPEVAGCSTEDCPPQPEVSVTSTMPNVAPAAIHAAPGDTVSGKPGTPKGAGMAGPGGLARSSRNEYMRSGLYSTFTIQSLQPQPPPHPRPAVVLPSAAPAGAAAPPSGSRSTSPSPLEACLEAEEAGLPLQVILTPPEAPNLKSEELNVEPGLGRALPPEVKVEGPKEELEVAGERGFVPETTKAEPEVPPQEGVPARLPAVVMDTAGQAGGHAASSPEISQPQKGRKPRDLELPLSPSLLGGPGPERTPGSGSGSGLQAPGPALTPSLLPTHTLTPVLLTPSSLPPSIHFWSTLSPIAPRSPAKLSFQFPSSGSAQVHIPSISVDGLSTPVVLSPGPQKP
Outline: as §1

[4] = target: T4, GABPA (Homo sapiens, UniProt Q06546 1-454)
T4 sequence: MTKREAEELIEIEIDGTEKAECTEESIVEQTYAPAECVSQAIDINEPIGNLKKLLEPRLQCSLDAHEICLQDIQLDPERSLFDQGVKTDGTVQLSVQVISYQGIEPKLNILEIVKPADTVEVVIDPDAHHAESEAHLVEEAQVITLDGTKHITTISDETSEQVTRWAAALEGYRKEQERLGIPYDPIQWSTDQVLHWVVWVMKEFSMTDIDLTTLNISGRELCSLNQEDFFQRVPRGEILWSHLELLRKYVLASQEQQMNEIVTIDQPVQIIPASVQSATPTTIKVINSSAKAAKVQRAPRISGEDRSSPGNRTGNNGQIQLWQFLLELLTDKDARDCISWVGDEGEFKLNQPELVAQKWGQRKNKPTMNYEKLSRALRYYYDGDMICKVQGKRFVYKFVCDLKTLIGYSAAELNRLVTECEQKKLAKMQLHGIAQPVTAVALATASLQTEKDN
Outline: as §1

[5] = target: ELF1 (Homo sapiens, UniProt P32519 1-619)
Outline: as §1

[6] = target: T5, EHF (Homo sapiens, UniProt Q9NZC4 1-300)
T5 sequence: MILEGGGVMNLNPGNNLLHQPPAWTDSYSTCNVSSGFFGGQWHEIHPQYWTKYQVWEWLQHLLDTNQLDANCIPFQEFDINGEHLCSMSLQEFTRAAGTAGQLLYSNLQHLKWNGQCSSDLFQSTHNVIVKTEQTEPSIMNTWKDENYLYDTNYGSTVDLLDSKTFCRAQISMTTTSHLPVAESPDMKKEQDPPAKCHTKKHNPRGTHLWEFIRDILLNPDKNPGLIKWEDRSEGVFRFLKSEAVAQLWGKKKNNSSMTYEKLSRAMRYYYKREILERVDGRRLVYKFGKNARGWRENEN
Outline: as §1

[7] = target: SPI1 (Homo sapiens, UniProt P17947 1-270)
Outline: as §1

[8] = target: T6, ELK3 (Homo sapiens, UniProt P41970 1-407)
T6 sequence: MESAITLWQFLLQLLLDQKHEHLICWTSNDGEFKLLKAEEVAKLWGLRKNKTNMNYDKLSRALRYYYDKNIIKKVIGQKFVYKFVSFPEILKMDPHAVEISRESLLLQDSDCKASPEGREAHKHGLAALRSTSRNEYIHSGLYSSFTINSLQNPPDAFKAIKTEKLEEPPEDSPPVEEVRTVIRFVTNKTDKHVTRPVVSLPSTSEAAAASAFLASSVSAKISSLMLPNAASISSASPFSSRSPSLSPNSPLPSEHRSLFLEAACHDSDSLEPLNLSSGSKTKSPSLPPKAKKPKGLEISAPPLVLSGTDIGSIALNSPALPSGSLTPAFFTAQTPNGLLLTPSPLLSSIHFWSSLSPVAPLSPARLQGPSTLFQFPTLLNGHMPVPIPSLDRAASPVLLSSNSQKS
Outline: as §1

[9] = target: T7, ELF3 (Homo sapiens, UniProt P78545 1-371)
T7 sequence: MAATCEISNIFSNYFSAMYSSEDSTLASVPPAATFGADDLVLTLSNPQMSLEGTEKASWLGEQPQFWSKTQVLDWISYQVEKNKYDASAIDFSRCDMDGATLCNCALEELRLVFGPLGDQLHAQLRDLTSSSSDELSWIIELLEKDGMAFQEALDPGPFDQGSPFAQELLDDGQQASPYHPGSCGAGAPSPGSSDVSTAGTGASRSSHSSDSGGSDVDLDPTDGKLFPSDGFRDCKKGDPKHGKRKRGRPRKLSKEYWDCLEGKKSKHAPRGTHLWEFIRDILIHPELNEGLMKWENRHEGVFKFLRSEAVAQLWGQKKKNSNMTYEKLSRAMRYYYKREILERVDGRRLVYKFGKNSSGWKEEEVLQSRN
Outline: as §1

[10] = target: T8, ERF (Homo sapiens, UniProt P50548 1-548)
T8 sequence: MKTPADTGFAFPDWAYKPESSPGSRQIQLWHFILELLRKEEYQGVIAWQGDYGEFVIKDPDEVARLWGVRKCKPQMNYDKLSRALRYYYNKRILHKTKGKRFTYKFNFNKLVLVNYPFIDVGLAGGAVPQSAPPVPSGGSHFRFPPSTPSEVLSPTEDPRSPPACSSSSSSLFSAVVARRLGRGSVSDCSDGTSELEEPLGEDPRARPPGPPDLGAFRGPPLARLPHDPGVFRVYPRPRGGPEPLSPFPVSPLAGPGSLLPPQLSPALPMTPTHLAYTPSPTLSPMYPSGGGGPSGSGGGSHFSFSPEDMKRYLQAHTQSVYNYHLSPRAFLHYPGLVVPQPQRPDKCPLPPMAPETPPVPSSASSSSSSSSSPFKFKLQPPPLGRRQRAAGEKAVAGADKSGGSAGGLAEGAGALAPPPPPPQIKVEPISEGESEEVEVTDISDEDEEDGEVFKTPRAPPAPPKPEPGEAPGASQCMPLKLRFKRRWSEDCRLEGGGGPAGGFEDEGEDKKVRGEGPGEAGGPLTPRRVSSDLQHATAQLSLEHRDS
Outline: as §1

[11] = target: T9, ETV3L (Homo sapiens, UniProt Q6ZN32 1-361)
T9 sequence: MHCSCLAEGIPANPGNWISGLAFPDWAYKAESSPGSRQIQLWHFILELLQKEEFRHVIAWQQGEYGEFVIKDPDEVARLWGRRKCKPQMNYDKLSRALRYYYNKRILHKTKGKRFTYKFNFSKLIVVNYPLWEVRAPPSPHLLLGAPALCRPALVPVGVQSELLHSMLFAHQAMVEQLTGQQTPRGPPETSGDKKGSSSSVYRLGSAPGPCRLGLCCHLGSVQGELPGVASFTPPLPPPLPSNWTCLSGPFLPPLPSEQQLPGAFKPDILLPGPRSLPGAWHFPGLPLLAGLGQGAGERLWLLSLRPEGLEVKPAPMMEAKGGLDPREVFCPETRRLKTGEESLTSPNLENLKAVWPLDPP
Outline: as §1

[12] = target: T10, SPDEF (Homo sapiens, UniProt O95238 1-335)
T10 sequence: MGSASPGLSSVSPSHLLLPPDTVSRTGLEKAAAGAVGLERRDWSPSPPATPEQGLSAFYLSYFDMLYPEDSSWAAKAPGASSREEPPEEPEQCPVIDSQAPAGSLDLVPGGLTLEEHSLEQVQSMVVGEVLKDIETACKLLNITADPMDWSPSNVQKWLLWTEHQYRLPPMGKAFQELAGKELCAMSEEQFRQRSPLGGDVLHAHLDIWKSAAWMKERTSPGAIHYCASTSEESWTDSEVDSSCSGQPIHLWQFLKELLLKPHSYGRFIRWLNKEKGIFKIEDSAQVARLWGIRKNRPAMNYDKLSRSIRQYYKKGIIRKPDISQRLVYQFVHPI
Outline: as §1

[13] = target: T11, ETV7 (Homo sapiens, UniProt Q9Y603 1-341)
T11 sequence: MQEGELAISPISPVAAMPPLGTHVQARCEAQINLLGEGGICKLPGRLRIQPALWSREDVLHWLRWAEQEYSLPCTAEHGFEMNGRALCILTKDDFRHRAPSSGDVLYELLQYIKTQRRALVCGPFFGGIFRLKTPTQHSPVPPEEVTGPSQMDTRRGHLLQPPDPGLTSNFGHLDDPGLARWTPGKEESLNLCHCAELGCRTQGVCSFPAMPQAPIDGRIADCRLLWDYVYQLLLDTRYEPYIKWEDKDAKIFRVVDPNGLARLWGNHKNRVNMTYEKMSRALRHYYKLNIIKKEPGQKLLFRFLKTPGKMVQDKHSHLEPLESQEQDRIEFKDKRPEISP
Outline: as §1

[14] = target: T12, ETV3 (Homo sapiens, UniProt P41162-2 1-143)
T12 sequence: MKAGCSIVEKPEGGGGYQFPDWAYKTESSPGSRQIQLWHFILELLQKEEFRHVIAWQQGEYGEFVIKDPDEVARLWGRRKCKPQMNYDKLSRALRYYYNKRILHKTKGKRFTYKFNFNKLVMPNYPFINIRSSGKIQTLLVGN
Outline: as §1

[15] = target: ETV6 (Homo sapiens, UniProt P41212 1-452)
Outline: as §1

Chain of ELF1 (P32519 whole entry): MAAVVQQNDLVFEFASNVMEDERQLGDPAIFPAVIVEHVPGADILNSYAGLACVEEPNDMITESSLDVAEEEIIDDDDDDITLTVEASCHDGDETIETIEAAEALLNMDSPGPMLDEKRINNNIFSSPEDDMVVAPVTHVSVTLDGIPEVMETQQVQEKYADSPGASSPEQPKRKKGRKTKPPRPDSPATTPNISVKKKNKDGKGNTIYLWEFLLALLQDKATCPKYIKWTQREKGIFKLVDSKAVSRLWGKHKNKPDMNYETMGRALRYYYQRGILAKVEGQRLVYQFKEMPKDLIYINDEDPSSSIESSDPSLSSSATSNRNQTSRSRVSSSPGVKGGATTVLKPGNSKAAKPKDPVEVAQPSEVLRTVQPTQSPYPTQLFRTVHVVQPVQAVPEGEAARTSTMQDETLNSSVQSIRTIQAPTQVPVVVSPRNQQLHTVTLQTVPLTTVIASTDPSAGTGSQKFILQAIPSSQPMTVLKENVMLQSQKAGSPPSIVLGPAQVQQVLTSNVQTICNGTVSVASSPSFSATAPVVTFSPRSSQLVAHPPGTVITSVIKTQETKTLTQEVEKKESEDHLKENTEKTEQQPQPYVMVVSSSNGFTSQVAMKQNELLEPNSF
Chain of ETV6 (P41212 whole entry): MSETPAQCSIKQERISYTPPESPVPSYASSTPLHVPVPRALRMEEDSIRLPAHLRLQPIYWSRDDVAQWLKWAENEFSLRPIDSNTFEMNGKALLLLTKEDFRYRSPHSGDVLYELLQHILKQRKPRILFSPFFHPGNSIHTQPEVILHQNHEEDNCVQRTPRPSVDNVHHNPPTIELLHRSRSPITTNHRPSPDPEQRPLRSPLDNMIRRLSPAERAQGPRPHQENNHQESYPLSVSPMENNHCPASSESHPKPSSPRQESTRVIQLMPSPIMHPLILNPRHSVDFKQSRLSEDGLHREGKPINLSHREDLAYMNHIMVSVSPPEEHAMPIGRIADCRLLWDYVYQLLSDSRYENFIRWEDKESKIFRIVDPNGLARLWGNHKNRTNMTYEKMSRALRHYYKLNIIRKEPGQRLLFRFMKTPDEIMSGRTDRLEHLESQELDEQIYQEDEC

Sequence | binding signal [1] | binding signal [2] | binding signal [3] | binding signal [4] | binding signal [5] | binding signal [6] | binding signal [7] | binding signal [8] | binding signal [9] | binding signal [10] | binding signal [11] | binding signal [12] | binding signal [13] | binding signal [14] | binding signal [15]
GACGTT | 1.05 fold enrichment (6-mer frequency, TF over GST control) | 1.01 fold enrichment (6-mer frequency, TF over GST control) | – | – | – | – | – | – | – | – | – | – | – | – | –
CTGGTG | 1.01 fold enrichment (6-mer frequency, TF over GST control) | – | 1.05 fold enrichment (6-mer frequency, TF over GST control) | 1.01 fold enrichment (6-mer frequency, TF over GST control) | 1.02 fold enrichment (6-mer frequency, TF over GST control) | 1.09 fold enrichment (6-mer frequency, TF over GST control) | 1.04 fold enrichment (6-mer frequency, TF over GST control) | 1.15 fold enrichment (6-mer frequency, TF over GST control) | 1.09 fold enrichment (6-mer frequency, TF over GST control) | 1.05 fold enrichment (6-mer frequency, TF over GST control) | 1.06 fold enrichment (6-mer frequency, TF over GST control) | 1.01 fold enrichment (6-mer frequency, TF over GST control) | 1.04 fold enrichment (6-mer frequency, TF over GST control) | 1.03 fold enrichment (6-mer frequency, TF over GST control) | 1.03 fold enrichment (6-mer frequency, TF over GST control)
